Assay results published in PubChem BioAssay (EPA / NIEHS).
Results filed as inconclusive are left out. Active and inactive are the calls of the source. Rule for the calls: active = hit-call score of the fitted dose curve at least 0.9, where 1 is the maximum; inconclusive = response in the unintended direction; inactive = score below 0.9.

Target: mouse Peroxisome Proliferator-activated Receptor gamma (PPARg), Pparg (gene 19016) (UniProt P37238)
Experiment: ATG_mPPARg_XSP1: Attagene TRANS-FACTORIAL Multi-Species (XSP1) HepG2 Assay for mouse Peroxisome Proliferator-activated Receptor gamma (PPARg) (AID 2283802)
Summary of the method: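 HepG2 cells transiently transfected with GAL4-UAS reporter units driven by mouse PPARg–GAL4 chimera; 3 nM 6-alpha-fluorotestosterone present. After 24 h dosing, reporter mRNA quantified by RT-PCR, fluorescent labelling and capillary electrophoresis; gain of signal versus DMSO.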

Chain of mouse Peroxisome Proliferator-activated Receptor gamma (PPARg), Pparg (gene 19016) (P37238 whole entry, looked up): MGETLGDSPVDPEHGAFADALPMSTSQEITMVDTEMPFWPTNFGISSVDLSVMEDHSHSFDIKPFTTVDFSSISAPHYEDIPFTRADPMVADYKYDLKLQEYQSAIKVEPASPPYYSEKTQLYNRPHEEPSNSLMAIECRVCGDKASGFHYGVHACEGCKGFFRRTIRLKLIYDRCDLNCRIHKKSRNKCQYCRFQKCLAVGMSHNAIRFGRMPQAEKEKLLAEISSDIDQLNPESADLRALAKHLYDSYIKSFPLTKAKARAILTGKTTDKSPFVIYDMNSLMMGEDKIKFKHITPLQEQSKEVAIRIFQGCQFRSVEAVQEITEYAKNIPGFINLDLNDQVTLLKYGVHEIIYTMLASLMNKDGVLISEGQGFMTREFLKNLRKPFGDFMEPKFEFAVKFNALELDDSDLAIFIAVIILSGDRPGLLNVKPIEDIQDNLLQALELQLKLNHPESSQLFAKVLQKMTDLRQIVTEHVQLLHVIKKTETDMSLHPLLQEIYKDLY

Compound | outcome | AC50
CC1(C)CCC(=Cc2ccc(Cl)cc2)C1(O)Cn1cncn1 (configuration not stated) | inactive | 
CSC(=O)c1c(C(F)F)nc(C(F)(F)F)c(C(=O)SC)c1CC(C)C |  | 3.94 µM (active)
CCN(CC)C(=O)C(C)Oc1cccc2ccccc12 (configuration not stated) |  | 20.7 µM (active)
Cc1c(COC(=O)[C@@H]2[C@H](/C=C(\Cl)C(F)(F)F)C2(C)C)cccc1-c1ccccc1 |  | 42.5 µM (active)
COP(=S)(OC)Oc1ccc([N+](=O)[O-])c(C)c1 |  | 100 µM (active)
CC(C)NC(=O)N1CC(=O)N(c2cc(Cl)cc(Cl)c2)C1=O |  | 30.4 µM (active)
CC1(C)C(C=C(Cl)Cl)C1C(=O)OC(C#N)c1cccc(Oc2ccccc2)c1 (configuration not stated) |  | 13.5 µM (active)

Target: Nuclear receptor subfamily 1 group I member 2 (Mus musculus) (UniProt O54915)
Experiment: ATG_mPXR_XSP1: Attagene TRANS-FACTORIAL Multi-Species (XSP1) HepG2 Assay for mouse Pregnane X Receptor (PXR) (AID 2283803)
Procedure: ATG_XSP1_multi-species_TRANS is a cell-based, multiplexed assay created by modifying the existing Attagene TRANS-FACTORIAL system to include a panel of nuclear receptors from some or all the following species: human (Homo sapiens), mouse (Mus musculus), frog (Xenopus laevis), zebrafish (Danio rerio), chicken (Gallus gallus), and turtle (Chrysemys picta). The ECOTOX-FACTORIAL format uses HepG2, a human liver cell line, with measurements taken at 24 hours after chemical dosing in a 24-well plate. Xsp1 included 3 nM 6-alpha-fluorotestosterone to partially stimulate the androgen receptor.ATG_mPXR_XSP1 is one of 29 assay components measured or calculated from the ATG_XSP1_multi-species_TRANS assay. It is designed to make measurements of mRNA induction, a form of inducible reporter, as detected with fluorescence intensity signals by Reverse transcription polymerase chain reaction (RT-PCR) and Capillary electrophoresis technology.The assay endpoint ATG_mPXR_XSP1 was analyzed in the positive analysis fitting direction relative to DMSO as the negative control and baseline of activity. Using a type of inducible reporter, measures of mRNA for gain-of-signal activity can be used to understand the reporter gene at the transcription factor-level as they relate to the gene PXR. Furthermore, this assay endpoint can be referred to as a primary readout, because this assay has produced multiple assay endpoints where this one serves a reporter gene function. To generalize the intended target to other relatable targets, this assay endpoint is annotated to the nuclear receptor intended target family, where the subfamily is non-steroidal.
Human liver HepG2 cells are transiently transfected with multiple reporter transcription units (MRTUs) in 6-well plates using FuGene 6 reagent (Roche; 3 ml FuGene/1 mg DNA). The MRTU constructs are regulated by a cis-regulating element (promoter). […] A major difference between the CIS and TRANS system is that in CIS activities of endogenous TFs are measured, whereas the TRANS assay evaluates changes in activities of exogenous, chimeric NR-Gal4 proteins. […] At the end of 24 hour incubation, total RNA was isolated using TriZol reagent (Invitrogen). The isolated RNA is then reverse-transcribed using oligo(dT) primer and Mo-MLV reverse transcriptase (Invitrogen) with DNAse I (Ambion) treatment for 30 min. The one-tenth of the produced cDNA was amplified by PCR using Taq DNA polymerase (Invitrogen) and two reporter sequence-specific primers. The PCR products were fluorescently labeled by primer extension with 6-arboxyfluorescein (6-FAM) 5'-labeled reporter sequence-specific primer (2 min at 95 C, 20 s at 68 C and 10 min at 72 C) and these products were digested with 5U of HpaI (New England Biolabs) for 2h at 37 C. The fragments were purified using Qiaquick PCR columns (Qiagen), analyzed on an ABI 3130xL genetic analyzer (Applied Biosystems) with peak positions identified by using a set of X-rhodamine (ROX)-labeled MapMarker1000 molecular weight standards (BioVentures). The raw capillary electrophoresis data was processed using Attagraph software (Attagene).

Chain of Nuclear receptor subfamily 1 group I member 2 (Mus musculus) (O54915 whole entry, looked up): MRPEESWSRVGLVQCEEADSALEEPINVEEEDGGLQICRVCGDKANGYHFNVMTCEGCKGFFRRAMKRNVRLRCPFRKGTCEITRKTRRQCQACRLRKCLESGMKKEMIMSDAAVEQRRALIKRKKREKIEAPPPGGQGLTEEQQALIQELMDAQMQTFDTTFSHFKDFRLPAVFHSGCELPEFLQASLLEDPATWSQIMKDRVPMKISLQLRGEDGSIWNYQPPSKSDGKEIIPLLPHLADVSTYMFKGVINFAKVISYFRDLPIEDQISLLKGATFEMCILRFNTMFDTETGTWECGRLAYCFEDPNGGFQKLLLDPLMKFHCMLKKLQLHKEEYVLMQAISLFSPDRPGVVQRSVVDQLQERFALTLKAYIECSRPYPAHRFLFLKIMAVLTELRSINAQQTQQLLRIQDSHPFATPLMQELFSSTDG

Compound | AC50
CC1(C)CCC(=Cc2ccc(Cl)cc2)C1(O)Cn1cncn1 (configuration not stated) | 5.78 µM (active)
CSC(=O)c1c(C(F)F)nc(C(F)(F)F)c(C(=O)SC)c1CC(C)C | 0.139 µM (active)
CCN(CC)C(=O)C(C)Oc1cccc2ccccc12 (configuration not stated) | 1.27 µM (active)
Cc1c(COC(=O)[C@@H]2[C@H](/C=C(\Cl)C(F)(F)F)C2(C)C)cccc1-c1ccccc1 | 2.23 µM (active)
COP(=S)(OC)Oc1ccc([N+](=O)[O-])c(C)c1 | 27.4 µM (active)
CC(C)NC(=O)N1CC(=O)N(c2cc(Cl)cc(Cl)c2)C1=O | 12 µM (active)
CC1(C)C(C=C(Cl)Cl)C1C(=O)OC(C#N)c1cccc(Oc2ccccc2)c1 (configuration not stated) | 0.579 µM (active)

Target: frog Thyroid hormone Receptor alpha (TRa), thra-a (gene 397942) (UniProt P15204)
Experiment: ATG_frTRa_XSP1: Attagene TRANS-FACTORIAL Multi-Species (XSP1) HepG2 Assay for frog Thyroid hormone Receptor alpha (TRa) (AID 2283804)
Summary of the method: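 HepG2 cells transiently transfected with frog TRa-GAL4 chimeric reporter units, dosed 24 hr with 3 nM 6-alpha-fluorotestosterone present; reporter mRNA quantified by RT-PCR, fluorescent labelling and capillary electrophoresis, gain of signal versus DMSO.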

Chain of frog Thyroid hormone Receptor alpha (TRa), thra-a (gene 397942) (P15204 whole entry, looked up): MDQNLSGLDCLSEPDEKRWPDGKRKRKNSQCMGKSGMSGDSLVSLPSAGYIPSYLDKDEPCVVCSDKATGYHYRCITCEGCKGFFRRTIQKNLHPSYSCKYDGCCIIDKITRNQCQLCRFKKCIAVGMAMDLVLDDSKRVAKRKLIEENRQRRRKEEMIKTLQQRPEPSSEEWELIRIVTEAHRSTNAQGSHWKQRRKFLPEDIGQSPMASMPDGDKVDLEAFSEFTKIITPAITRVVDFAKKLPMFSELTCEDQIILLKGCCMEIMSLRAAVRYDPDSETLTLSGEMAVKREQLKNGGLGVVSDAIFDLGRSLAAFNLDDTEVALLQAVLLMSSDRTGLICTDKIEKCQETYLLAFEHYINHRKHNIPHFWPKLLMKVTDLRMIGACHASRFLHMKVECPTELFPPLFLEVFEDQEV

Compound | outcome
CC1(C)CCC(=Cc2ccc(Cl)cc2)C1(O)Cn1cncn1 (configuration not stated) | inactive
CCN(CC)C(=O)C(C)Oc1cccc2ccccc12 (configuration not stated) | inactive
CC(C)NC(=O)N1CC(=O)N(c2cc(Cl)cc(Cl)c2)C1=O | inactive

Target: human Thyroid hormone Receptor alpha (TRa), THRA (gene 7067) (UniProt P10827)
Experiment: ATG_hTRa_XSP1: Attagene TRANS-FACTORIAL Multi-Species (XSP1) HepG2 Assay for human Thyroid hormone Receptor alpha (TRa) (AID 2283805)
Summary of the method: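 HepG2 cells transiently transfected with GAL4-UAS reporter units expressing chimeric NR-Gal4 proteins, dosed 24 hours with 3 nM 6-alpha-fluorotestosterone present. Reporter mRNA measured by RT-PCR and capillary electrophoresis; gain of signal fitted versus DMSO.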

Chain of human Thyroid hormone Receptor alpha (TRa), THRA (gene 7067) (P10827 whole entry, looked up): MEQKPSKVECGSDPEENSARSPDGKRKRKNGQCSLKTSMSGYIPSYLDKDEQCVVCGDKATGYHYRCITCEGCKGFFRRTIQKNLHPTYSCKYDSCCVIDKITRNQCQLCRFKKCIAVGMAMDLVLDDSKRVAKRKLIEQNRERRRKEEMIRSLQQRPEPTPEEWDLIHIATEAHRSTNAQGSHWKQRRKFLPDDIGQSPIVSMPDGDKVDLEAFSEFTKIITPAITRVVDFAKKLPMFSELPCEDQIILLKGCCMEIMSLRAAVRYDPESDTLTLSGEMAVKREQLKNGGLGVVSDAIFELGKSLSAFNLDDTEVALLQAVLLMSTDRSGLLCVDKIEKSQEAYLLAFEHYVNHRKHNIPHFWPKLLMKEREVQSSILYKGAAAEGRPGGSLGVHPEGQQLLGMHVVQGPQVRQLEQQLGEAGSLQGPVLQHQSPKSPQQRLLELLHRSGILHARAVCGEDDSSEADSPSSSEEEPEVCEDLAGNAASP

Compound | outcome
CC1(C)CCC(=Cc2ccc(Cl)cc2)C1(O)Cn1cncn1 (configuration not stated) | inactive
CSC(=O)c1c(C(F)F)nc(C(F)(F)F)c(C(=O)SC)c1CC(C)C | inactive
CCN(CC)C(=O)C(C)Oc1cccc2ccccc12 (configuration not stated) | inactive
COP(=S)(OC)Oc1ccc([N+](=O)[O-])c(C)c1 | inactive

System: turtle Thyroid Hormone Receptor, alpha (TRa), gene 101949057
Experiment: ATG_trTRa_XSP1: Attagene TRANS-FACTORIAL Multi-Species (XSP1) HepG2 Assay for turtle Thyroid Hormone Receptor, alpha (TRa) (AID 2283806)
Summary of the method: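 HepG2 cells transiently transfected with GAL4-UAS reporter units and chimeric receptor-Gal4 constructs, with 3 nM 6-alpha-fluorotestosterone present. Reporter mRNA was quantified 24 h after dosing by RT-PCR, 6-FAM labelling and capillary electrophoresis; gain of signal versus DMSO.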

Compound | outcome
CC1(C)CCC(=Cc2ccc(Cl)cc2)C1(O)Cn1cncn1 (configuration not stated) | inactive
CCN(CC)C(=O)C(C)Oc1cccc2ccccc12 (configuration not stated) | inactive
Cc1c(COC(=O)[C@@H]2[C@H](/C=C(\Cl)C(F)(F)F)C2(C)C)cccc1-c1ccccc1 | inactive
COP(=S)(OC)Oc1ccc([N+](=O)[O-])c(C)c1 | inactive
CC(C)NC(=O)N1CC(=O)N(c2cc(Cl)cc(Cl)c2)C1=O | inactive
CC1(C)C(C=C(Cl)Cl)C1C(=O)OC(C#N)c1cccc(Oc2ccccc2)c1 (configuration not stated) | inactive
